Inconclusive results are not listed. Values without a mark were called inactive. The source made the active and inactive calls. The call rests on the fitted dose curve; in most records, active means well fitted curve in the direction sought with a large enough effect; inconclusive means small, poorly fitted or top-dose-only effect, or another doubt; inactive means no such curve, though single readings can be large; an effect the other way counts as inactive or inconclusive.
Test: Primary qHTS for inhibitors of nuclear receptor binding SET domain protein 2 (NSD2) in an isogenic RCH-ACV NSD2 p.E1099K mutant (9B) (AID 1645876)
Conditions: RCH-ACV NSD2 E1099K (9B) viability, CellTiter-Glo, 72 h; series mostly up to 44.9 µM; activity change, negative = viability loss: at the top concentration
Further: nearly all actives have a fitted effect of over 70% in size.
On the % scale 0 is the no-effect control and ±100 the full control effect.

With `CC1CCC2(C=O)C(CO)=CCCC2C1(C)CC(=O)O` (stereo not drawn) as the molecule, how does the “outcome” value read?
Its value is “inactive”.

Which “activity change, negative = viability loss” value does the source give for `CC1CC(=O)C2=C(CCC3(O)C(O)c4c(O)cccc4C(=O)C23O)C1` (stereo not drawn) here?
Its value is -4.65%.

Which “activity change, negative = viability loss” value does the source give for `CC1(C)CC2=C3C=CC4C5(C)CCC(O)C(C)(C)C5CCC4(C)C3(C)CCC2(C)C(O)C1` (stereo not drawn) here?
The value was -14.4% [at 17.3 µM].

With `CC(C)=CCC/C(C)=C/CO[C@@H]1O[C@H](CO)[C@@H](OC(=O)/C=C/c2ccc(O)cc2)[C@H](O[C@@H]2O[C@@H](C)[C@H](O)[C@@H](O)[C@H]2O)[C@H]1O` as the molecule, how does the “activity change, negative = viability loss” value read?
Its value is -8.04% [at 17.3 µM].

Test: Primary qHTS for inhibitors of nuclear receptor binding SET domain protein 2 (NSD2) in an RCH-ACV wild type WT cells (2C) (AID 1645877); further: potency means the concentration at half of the fitted maximal effect
Conditions: RCH-ACV (leukaemia line) NSD2 WT (2C) viability, CellTiter-Glo, 72 h; series mostly up to 44.9 µM; activity change, negative = cell killing: at the top concentration

For `CC1=C(C(=O)O[C@@H]2O[C@H](COC3OCC(O)C(O)C3O)[C@@H](O)[C@H](O)[C@H]2O)C(C)(C)CCC1` (stereo partly drawn), which “activity change, negative = cell killing” value is on record?
The value was -41.6% [at 17.3 µM].

For `CC1(C)CC[C@]2(C(=O)O)CC[C@]3(C)C(=CCC4[C@@]5(C)CC[C@H](O[C@@H]6O[C@H](C(=O)O)[C@@H](O[C@@H]7OC[C@@H](O)[C@H](O)[C@H]7O)[C@H](O)[C@H]6O)C(C)(C)C5CC[C@]43C)C2C1O` (stereo partly drawn), which “activity change, negative = cell killing” value is on record?
Its value is 1.48% [at 17.3 µM].

Which “outcome” value does the source give for `COC1=CC(=O)CC(C)C12Oc1cc(OC)cc(O)c1C2=O` (stereo not drawn) here?
Its value is “inactive”.

With `Nc1nc2c(ncn2[C@@H]2O[C@@H]3COP(=O)(O)O[C@H]3[C@H]2O)c(=O)[nH]1` as the molecule, how does the “activity change, negative = cell killing” value read?
The value was -21.4%.

Which Potency does the source give for `CCCCNc1ncc2c(-c3ccc(F)cc3)nn(CC3CCC(N)CC3)c2n1` (stereo not drawn) here?
The Potency was 1620 nM (active).

Which “activity change, negative = cell killing” value does the source give for `NC1CCCCN(c2c(F)cc3c(=O)c(C(=O)O)cn(C4CC4)c3c2Cl)C1` (stereo not drawn) here?
The value was -7.04% [at 17.3 µM].

For `COC(=O)c1ccc(OC(CO)C(O)c2ccc(O)c(OC)c2)c(OC)c1` (stereo not drawn), which “activity change, negative = cell killing” value is on record?
The value was -25.1%.

Which “activity change, negative = cell killing” value does the source give for `COc1ccc([C@@H]2OC[C@H]3[C@@H]2CO[C@@H]3c2ccc(OC3OC(CO)C(O)C(O)C3O)c(OC)c2)cc1OC` (stereo partly drawn) here?
The value was -8.53% [at 17.3 µM].

With `CC(=O)O[C@@H]1c2c(C)coc2C(=O)[C@@]23O[C@@H]2CC[C@H](C)[C@@]13C` as the molecule, how does the “activity change, negative = cell killing” value read?
The value was -24.5%.

Which Potency does the source give for `COc1cc(O)cc(/C=C/c2ccc(O[C@@H]3O[C@H](CO)[C@@H](O)[C@H](O)[C@H]3O)cc2)c1` here?
The Potency was 7960 nM (active).

Which Potency does the source give for `CC[C@]1(O)CC2CN(CCc3c([nH]c4ccccc34)[C@@](C(=O)OC)(c3cc4c(cc3OC)N(C=O)[C@H]3[C@@](O)(C(=O)OC)[C@H](OC(C)=O)[C@]5(CC)C=CCN6CC[C@]43[C@@H]65)C2)C1` (stereo partly drawn) here?
The Potency was 6.4 nM (active).

For `CC1(O)CCCC2(C)C1CCC13CC(CO)C(CCC12)C3` (stereo not drawn), which “activity change, negative = cell killing” value is on record?
Its value is -20.8%.

For `CC1=C(CCC(C)CC(=O)O)[C@@]2(C)CCCC(C)(C)C2CC1=O` (stereo partly drawn), which “activity change, negative = cell killing” value is on record?
The value was -6.6%.

Which “outcome” value does the source give for `O=C(OC[C@H]1O[C@H](O[C@]2(CO)O[C@H](CO)[C@@H](O)[C@@H]2O)[C@H](O)[C@@H](O)[C@@H]1O)c1ccccc1` here?
The value was “inactive [at 17.3 µM]”.

For `C=C(C)C1CCC2(C(=O)O)CCC3(C(=O)O)C(CCC4C5(C)CCC(O)C(C)(C(=O)O)C5CCC43C)C12` (stereo not drawn), which “activity change, negative = cell killing” value is on record?
The value was -14.5% [at 17.3 µM].

For `CC(C)=CCC/C(C)=C/CO[C@@H]1O[C@H](CO)[C@@H](O)[C@H](O)[C@H]1O`, which “outcome” value is on record?
The value was “inactive”.

For `CC1CC(O)/C=C/C(O)C(O)CC(=O)Cc2c(Cl)c(O)cc(O)c2C(=O)O1` (stereo not drawn), which “activity change, negative = cell killing” value is on record?
Its value is -2.18%.

Which “activity change, negative = cell killing” value does the source give for `O=C(CO)[C@@H](O)[C@H](O[C@@H]1O[C@H](CO)[C@H](O)[C@H](O)[C@H]1O)[C@H](O)CO` here?
Its value is -12.6%.

With `CC(C)C(=O)OC[C@H]1O[C@H](O[C@H]2O[C@H](CO)[C@@H](O)[C@H](O)[C@H]2O)[C@H](O)[C@@H](O)[C@@H]1O` as the molecule, how does the “outcome” value read?
Its value is “inactive [at 17.3 µM]”.

With `CC1CC(C(O)C(C)(C)O)OC2CC3(C)C4(C)CCC5C(C)(C)C(=O)CCC5(C)C4CCC3(O)C12O` (stereo not drawn) as the molecule, how does the “activity change, negative = cell killing” value read?
Its value is 1.73% [at 17.3 µM].

For `CC(C)C[C@H](CC(=O)NO)C(=O)N[C@H](C(=O)N[C@@H](C)C(=O)NCCN)C(C)(C)C`, which activity change, negative = cell killing is on record?
Its activity change, negative = cell killing is -8.71% [at 9.23 µM].

Which activity change, negative = cell killing does the source give for `C[C@@H]1O[C@@H](O[C@H]2[C@H](OC(=O)[C@]34CCC(C)(C)C[C@H]3C3=CCC5[C@@]6(C)C[C@H](O)[C@H](O[C@@H]7O[C@H](CO)[C@@H](O)[C@H](O)[C@H]7O)[C@@](C)(CO)C6[C@H](O)C[C@@]5(C)[C@]3(C)CC4)OC[C@H](O)[C@@H]2O)[C@H](O)[C@H](O)[C@H]1O[C@@H]1OC[C@@H](O)[C@H](O[C@@H]2OC[C@](O)(CO)[C@H]2O)[C@H]1O` (stereo partly drawn) here?
The activity change, negative = cell killing was -13.7% [at 9.23 µM].

With `CCNC(=O)C1OC(n2cnc3c(N)nc(NCCc4ccc(CCC(=O)O)cc4)nc32)C(O)C1O` (stereo not drawn) as the molecule, how does the “activity change, negative = cell killing” value read?
The value was -6.57%.

For `O=C1Nc2ccccc2C(O)(c2ccccc2)C1O` (stereo not drawn), which “activity change, negative = cell killing” value is on record?
The value was -12.7%.

For `CC1CC(O)C2(OC1=O)OC1C(O)C3C4CCC5CC(OC6OC(CO)C(O)C(O)C6OC6OC(C)C(O)C(O)C6O)CCC5(C)C4CCC3(C)C1C2C` (stereo not drawn), which “activity change, negative = cell killing” value is on record?
Its value is -11.2% [at 17.3 µM].

With `CC1=CC(=O)CC(C)(C)C1/C=C/C(C)O[C@@H]1O[C@H](CO)[C@@H](O)[C@H](O)[C@H]1O[C@@H]1OC[C@](O)(CO)[C@H]1O` (stereo partly drawn) as the molecule, how does the “outcome” value read?
The value was “inactive [at 17.3 µM]”.

With `OC[C@H]1O[C@@H](O[C@H]2[C@H](OCc3ccccc3)O[C@H](CO[C@@H]3OC[C@@H](O)[C@H](O)[C@H]3O)[C@@H](O)[C@@H]2O)[C@H](O)[C@@H](O)[C@@H]1O` as the molecule, how does the “activity change, negative = cell killing” value read?
The value was 0.926% [at 17.3 µM].

For `C[C@@H]1[C@H]2[C@H](O[C@@H]3O[C@H](CO)[C@@H](O)[C@H](O)[C@H]3O)OC=C(C(=O)O)[C@H]2C[C@@H]1O`, which “activity change, negative = cell killing” value is on record?
Its value is -7.57%.

Which “outcome” value does the source give for `C[C@H](O)[C@H](O)/C=C/c1cccc(O)c1CO` here?
The value was “inactive”.

With `O=C(O)/C=C/c1ccc(O)c(O[C@@H]2O[C@H](CO)[C@@H](O)[C@H](O)[C@H]2O)c1` as the molecule, how does the “outcome” value read?
The value was “inactive”.

For `C[C@@H]1O[C@@H](O[C@H]2[C@H](OC(=O)[C@]34CCC(C)(C)C[C@H]3C3=CCC5[C@@]6(C)CC[C@H](O[C@@H]7O[C@H](C(=O)O)[C@@H](O)[C@H](O)[C@H]7O[C@@H]7O[C@H](CO)[C@H](O)[C@H](O)[C@H]7O)[C@@](C)(C=O)C6CC[C@@]5(C)[C@]3(C)C[C@H]4O)O[C@H](C)[C@H](O[C@@H]3O[C@H](C)[C@H](O)[C@H](O)[C@H]3O)[C@@H]2O)[C@H](O)[C@H](O)[C@H]1O[C@@H]1OC[C@@H](O)[C@H](O[C@@H]2O[C@H](CO)[C@@H](O)[C@H](O)[C@H]2O)[C@H]1O` (stereo partly drawn), which activity change, negative = cell killing is on record?
Its activity change, negative = cell killing is -94% [at 4.96 µM].

Which activity change, negative = cell killing does the source give for `C[C@@H]1O[C@@H](O[C@@H]2[C@@H](O)[C@@H](O[C@]3(CO)O[C@H](CO)[C@@H](O)[C@@H]3OC(=O)/C=C/c3ccc(O)cc3)O[C@H](CO)[C@H]2OC(=O)/C=C/c2ccc(O)cc2)[C@H](O)[C@H](O)[C@H]1O[C@@H]1O[C@@H](C)[C@H](O[C@@H]2OC[C@](O)(CO)[C@H]2O)[C@@H](O)[C@H]1O` here?
The activity change, negative = cell killing was 1.71% [at 9.23 µM].

With `C=C(CO)C12OC1C1(C)C(=CC2=O)C(O)C(O)CC1C` (stereo not drawn) as the molecule, how does the “activity change, negative = cell killing” value read?
The value was -22.3%.

Which “activity change, negative = cell killing” value does the source give for `COC(=O)CC(O)CC(O)/C=C/c1c(C)ccc2c1C(O)CC(C)C2` (stereo not drawn) here?
The value was -4.83%.

With `COc1c2c(c(CO)c3c1C(=O)OC3)OC1(C)CCC3(O)C(C)(C)OC(=O)CCC3(C)C1C2` (stereo not drawn) as the molecule, how does the “activity change, negative = cell killing” value read?
Its value is -3.37% [at 17.3 µM].

With `CC1CCC2(C=O)C(CO)=CCCC2C1(C)CC(=O)O` (stereo not drawn) as the molecule, how does the “outcome” value read?
The value was “inactive”.

Which “activity change, negative = cell killing” value does the source give for `CC1CC(=O)C2=C(CCC3(O)C(O)c4c(O)cccc4C(=O)C23O)C1` (stereo not drawn) here?
Its value is -10.8%.

With `CC1(C)CC2=C3C=CC4C5(C)CCC(O)C(C)(C)C5CCC4(C)C3(C)CCC2(C)C(O)C1` (stereo not drawn) as the molecule, how does the “activity change, negative = cell killing” value read?
Its value is -17.1% [at 17.3 µM].

Which “activity change, negative = cell killing” value does the source give for `CC(C)=CCC/C(C)=C/CO[C@@H]1O[C@H](CO)[C@@H](OC(=O)/C=C/c2ccc(O)cc2)[C@H](O[C@@H]2O[C@@H](C)[C@H](O)[C@@H](O)[C@H]2O)[C@H]1O` here?
The value was -9.31% [at 17.3 µM].

From PubChem BioAssay (NCATS)
